This is an account of results in PubChem BioAssay.

A short description of test [1]: compound effects on differentiated 3T3-L1 adipocyte viability – cell-based, 3T3-L1 adipocytes, calcein-AM fluorescence, 48 h, basal, profiling panel (AID 1163). As to conditions: 3T3-L1 adipocytes viability, higher = more signal.
Test [2] can be described thus: compound effects on hepatocellular carcinoma cell viability – HepG2, calcein-AM fluorescence, 48 h, basal, profiling panel (AID 1164). As to conditions: higher = more signal.
The nature of test [3]: compound effects on multiple myeloma cell viability – MM1S, calcein-AM fluorescence, 48 h, basal, profiling panel (AID 1165). As to conditions: higher = more signal.
The nature of test [4]: calcein-AM signal in unstimulated myeloma cells – cell-based, calcein-AM fluorescence, 48 h, PK04 Diversity Set, profiling panel (AID 1166).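 Also: cells grown under basal conditions without added stimulus.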 As to conditions: RPMI8226 myeloma viability, higher = more signal.
Test [5] can be described thus: JC-1 mitochondrial signal, unstimulated HepG2 cells – cell-based, JC-1 fluorescence, 24 h, 100 nL compound, profiling panel (AID 1167). As to conditions: HepG2 mitochondrial potential, higher = more signal.
Test [6] in a line: JC-1 mitochondrial signal, unstimulated adipocytes – cell-based, JC-1 fluorescence, 3T3-L1 adipocytes, 24 h, 100 nL compound, profiling panel (AID 1168). Particulars: JC-1 mitochondrial fluorescence, higher = more signal, called active from +8 up or from −8 down.
The nature of test [7]: JC-1 mitochondrial signal, unstimulated myeloma cells – cell-based, JC-1 fluorescence, RPMI8226, 24 h, 100 nL compound, profiling panel (AID 1169). Particulars: JC-1 mitochondrial potential fluorescence, higher = more signal.
Test [8] is described as follows: JC-1 mitochondrial signal, unstimulated MM1S myeloma – cell-based, JC-1 fluorescence, 24 h, 100 nL compound, profiling panel (AID 1170). Particulars: MM1S mitochondrial potential, higher = more signal.
Test [9] in a line: resazurin metabolic signal in A549 cells – cell-based, resazurin fluorescence, 24 h, PK04 Diversity Set, profiling panel (AID 1171). Particulars: A549 viability, higher = more signal, called active from +8 up or from −8 down.
The nature of test [10]: resazurin metabolic signal in HepG2 cells – cell-based, resazurin fluorescence, 24 h, PK04 Diversity Set, profiling panel (AID 1172). Particulars: HepG2 viability, higher = more signal. In general terms: Alamar Blue is a resazurin reagent that responds to reducing activity.
Test [11] can be described thus: budding yeast growth changes without added modifier – OD600, strain BY4716, 24 h, basal condition, primary screen (AID 1173). Particulars: S. cerevisiae BY4716 growth, OD600, 24 h; higher = more signal, called active from +8 up or from −8 down.
The nature of test [12]: viability profiling in MM1S myeloma cells – cell-based, resazurin fluorescence, basal, 24 h, PK04 Diversity Set, profiling panel (AID 1174). As to conditions: higher = more signal, called active from +8 up or from −8 down.
The target in test [13] is Dihydroorotate dehydrogenase (quinone), mitochondrial (Plasmodium falciparum (isolate 3D7)) (UniProt Q08210). Kind of test: inhibition of P. falciparum DHODH – biochemical, C-terminal His tag, absorbance 600 nm, primary screen (AID 1175).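 Also: recombinant parasite enzyme with a five histidine tag at its C terminus.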 Particulars: PfDHODH enzyme, DCIP absorbance 600 nm; higher = more signal, called active from +8 up or from −8 down.
Test [14] is described as follows: growth modulation of vineyard yeast isolate – strain RM11-1a, OD600, basal, 24 h, primary screen (AID 1177).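 Also: cultures grown under basal conditions with no added stressor.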 Particulars: S. cerevisiae RM11-1a growth, OD600, 24 h; higher = more signal, called active from +8 up or from −8 down.
Test [15] can be described thus: growth of efflux-deficient E. coli DRC39 – strain DRC39, OD650, 24 h, E. coli filamentation inducers, primary screen (AID 1178).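 Also: growth measured as culture turbidity by optical density at 650 nm.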 As to conditions: E. coli DRC39 acrAB, higher = more signal, called active from +8 up or from −8 down.
Test [16] can be described thus: growth of efflux-deficient E. coli DRC39 – strain DRC39, OD650, 48 h, E. coli filamentation inducers, primary screen (AID 1179).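 Also: screen aims at cell division blockers that make cells filament.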 As to conditions: E. coli DRC39 delta-acrAB growth, higher = more signal, called active from +8 up or from −8 down.
The nature of test [17]: viability profiling in RPMI8226 myeloma cells – cell-based, resazurin fluorescence, basal, 24 h, PK04 Diversity Set, profiling panel (AID 1180).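 Also: RPMI8826 multiple myeloma cell line at 5000 cells per well.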 Particulars: higher = more signal.
In test [18] the target is E3 ubiquitin-protein ligase XIAP (Homo sapiens) (UniProt P98170). Kind of test: small molecules binding XIAP protein – biophysical, small-molecule microarray, fluorescence 635 nm, primary screen (AID 1181).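 Also: score merges 667 nm emission and signal to noise over triplicate slides.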 Particulars: higher = more signal.
Test [19] concerns XIP peptide (Xip251-270) binding. The test can be described thus: XIP fragment 251-270 binding compounds – biochemical, small-molecule microarray, fluorescence 635/667 nm, 0.1 µg/mL protein, primary screen (AID 1182). As to conditions: fluorescent protein binding, 635 nm, higher = more signal, called active from +8 up or from −8 down.
A further test deals with XIP peptide (Xip251-270). Kind of test: compounds binding XIP fragment 251-270 – biochemical, small-molecule microarray, fluorescence 635/667 nm, 0.5 µg/mL protein, primary screen (AID 1183). Particulars: fluorescence 635 nm, higher = more signal.

Active and inactive are the calls of the source.

Chain of Dihydroorotate dehydrogenase (quinone), mitochondrial (Plasmodium falciparum (isolate 3D7)) (Q08210 whole entry, looked up): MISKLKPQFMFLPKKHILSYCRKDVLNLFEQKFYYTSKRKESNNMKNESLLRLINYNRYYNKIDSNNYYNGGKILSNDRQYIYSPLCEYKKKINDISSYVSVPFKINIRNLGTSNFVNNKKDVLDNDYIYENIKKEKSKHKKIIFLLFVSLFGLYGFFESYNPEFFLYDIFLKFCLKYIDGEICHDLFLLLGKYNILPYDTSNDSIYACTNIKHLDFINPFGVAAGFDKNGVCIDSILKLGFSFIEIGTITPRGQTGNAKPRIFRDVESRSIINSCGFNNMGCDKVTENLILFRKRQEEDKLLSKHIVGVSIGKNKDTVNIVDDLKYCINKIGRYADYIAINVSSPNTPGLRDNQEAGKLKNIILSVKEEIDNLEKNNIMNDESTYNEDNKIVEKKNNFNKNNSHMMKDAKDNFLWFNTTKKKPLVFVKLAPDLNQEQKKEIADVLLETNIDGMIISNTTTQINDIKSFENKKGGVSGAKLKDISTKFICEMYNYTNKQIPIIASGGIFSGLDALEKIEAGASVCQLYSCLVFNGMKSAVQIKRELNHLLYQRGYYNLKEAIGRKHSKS
Chain of E3 ubiquitin-protein ligase XIAP (Homo sapiens) (P98170 whole entry, looked up, the tested form may be a part): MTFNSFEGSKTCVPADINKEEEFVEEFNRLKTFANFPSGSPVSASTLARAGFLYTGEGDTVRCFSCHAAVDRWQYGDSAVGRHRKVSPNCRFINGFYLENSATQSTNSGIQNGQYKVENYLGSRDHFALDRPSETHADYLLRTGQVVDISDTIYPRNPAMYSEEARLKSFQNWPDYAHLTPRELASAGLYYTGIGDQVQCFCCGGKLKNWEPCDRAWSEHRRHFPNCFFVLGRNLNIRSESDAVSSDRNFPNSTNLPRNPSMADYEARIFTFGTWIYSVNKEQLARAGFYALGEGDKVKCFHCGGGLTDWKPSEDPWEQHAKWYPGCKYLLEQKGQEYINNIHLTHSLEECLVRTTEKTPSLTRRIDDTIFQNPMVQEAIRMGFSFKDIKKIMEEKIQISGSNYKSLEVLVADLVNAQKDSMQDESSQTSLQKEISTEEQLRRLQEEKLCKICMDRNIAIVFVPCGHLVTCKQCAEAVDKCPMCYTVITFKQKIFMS

With `C=CCC(OC(C)=O)[C@@H]1[C@@H](N(Cc2cccc3ccccc23)C(=O)Cc2ccc(OC)cc2)c2cc(OCCCO)ccc2N1C(=O)Cc1ccc(OC)cc1` (stereo not given in full), the z-score was 1.47 in [1]; 0.691 in [2]; 1.76 in test [3]; -1.55 in [4]; 2.38 in [5]; 0.847 (inactive) in test [6]. Further, the z-score was -0.44 in test [7]; 0.791 in [8]; 0.493 (inactive) in test [9]; -0.197 in test [10]; -1.63 (inactive) in [11]; 0.844 (inactive) in test [12]. Besides, the z-score in test [14] is -0.27 (inactive); in [15], 1.51 (inactive); in [16], 0.443 (inactive); in test [17], 0.666. Moreover, the composite z-score in [13] is 0.363 (inactive); in test [18] it was 0.183; in [19], -0.203 (inactive); in the test on XIP peptide (Xip251-270) it was -0.665.

Turning to `CC(C)N1C(=O)c2ccccc2[C@@H](C(=O)NCc2ccccc2)[C@@H]1c1ccc(CO)cc1`, the z-score in [1] is 1.05; in [2] it was -0.179; in test [3], -0.601; in [4], 0.0541; in test [5], 0.617; in test [6], -0.0455 (inactive). For the same compound, the z-score in test [7] was 0.115; in test [8], -0.251; in test [9], 1.05 (inactive); in [10], 0.595; in [11], 0.25 (inactive); in test [12], 1.51 (inactive). Also, the z-score is 1.49 (inactive) in [14], 0.541 (inactive) in [15], 0.169 (inactive) in test [16] and 1.01 in test [17]. In addition, the composite z-score was 0.578 (inactive) in test [13], -0.0095 in test [18], 0.482 (inactive) in [19] and -0.988 in the test on XIP peptide (Xip251-270).

Take `COCCCN1C(=O)[C@@]2(Cc3ccccc31)c1ccccc1C(=O)N(Cc1ccccc1Cl)[C@H]2c1ccc(CO)cc1`: the z-score is -0.414 in [1]; 0.0836 in [2]; 0.712 in test [3]; 0.485 in test [4]; 1.58 in [5]; 1.33 (inactive) in [6]. The z-score in test [7] was 0.15; in [8], 0.828; in test [9], -0.306 (inactive); in test [10], -0.384; in test [11], -0.846 (inactive); in test [12] it was 0.686 (inactive). Also, the z-score in test [14] was -0.921 (inactive); in test [15], 0.56 (inactive); in test [16], 0.891 (inactive); in test [17], 0.902. In addition, the composite z-score is -12.4 (active) in [13], -0.0699 in [18], -0.31 (inactive) in test [19] and 0.107 in the test on XIP peptide (Xip251-270).

`CCOC(=O)C[C@H]1[C@H](OC(=O)Cc2ccc3c(c2)OCO3)[C@@H](NC(=O)c2ccc3ccccc3c2)c2cc(OCCCO)ccc2N1C(=O)c1ccc2ccccc2n1`: the z-score in test [1] is 0.898; in test [2] it was 1.94; in test [3] it was -0.144; in test [4], 0.934; in test [5], 2.77; in [6], 3.13 (inactive). Further, the z-score in test [7] was 0.319; in test [8], 1.64; in [9] it was 1.09 (inactive); in test [10], 1.36; in test [11], -1.73 (inactive); in test [12], -0.0816 (inactive). For the same compound, the z-score in test [14] is -4.07 (inactive); in test [15], 1.23 (inactive); in test [16], 0.0331 (inactive); in [17], -0.375. Further, the composite z-score is 0.623 (inactive) in test [13], 0.128 in test [18], 0.467 (inactive) in test [19] and -0.275 with XIP peptide (Xip251-270).
